Measured values reported in the supplement of paper PMC10646978.
± gives the standard deviation.

Legend:
Settings in all cases: modulator concentration 10 µM
[1] = tested on: RAW-Dual (murine macrophage reporter line); assay: NF-kB reporter (SEAP) activity fold change vs agonist alone; higher = enhanced NF-kB activity
In short: (§1)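 RAW-Dual murine macrophage reporter cells were seeded at 50 000 per well in 384-well plates and pre-incubated 1 hour at 37 °C with compound pin-transferred to 10 μM final. After 1 hour, a PRR agonist was added and cells incubated overnight. Supernatant NF-κB (SEAP, QUANTI-Blue, 620 nm absorbance) and IRF (Lucia luciferase, QUANTI-Luc, luminescence) signals were divided by the mean agonist-only control on the same plate to give fold change. Two replicate plates were averaged, with errors by propagation.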

[2] = tested on: RAW-Dual (murine macrophage reporter line); assay: IRF reporter (Lucia luciferase) activity fold change vs agonist alone; higher = enhanced IRF activity
In short: as §1

[3] = tested on: RAW-Dual (murine macrophage reporter line); assay: viability score (confluency relative to resting cells, overnight) (fraction); higher = more viable, active = viable (0.7 or more)
In short: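 RAW-Dual macrophages in 384-well plates were treated overnight with compound at 10 μM final. IncuCyte imaging recorded confluency, and IncuCyte software built two confluency masks across every imaged well. The viability score expresses confluency relative to resting cells and was judged against a cutoff, which a compound met only if both masks exceeded 70% of resting cells.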

[4] = agonist: CpG ODN 1826 0.5 ug/mL

| Compound | NF-kB reporter [1, 4] | NF-kB reporter ([1]; agonist: LPS 0.1 ug/mL) | NF-kB reporter ([1]; agonist: MPLA […]) | IRF reporter ([2]; agonist: 3'3'-cGAMP 10 ug/mL) | IRF reporter ([2]; agonist: LPS 0.1 ug/mL) | IRF reporter ([2]; agonist: MPLA […]) | viability score [3] |
| --- | --- | --- | --- | --- | --- | --- | --- |
| Oc1c2c(nc3cc(-c4ccc(Cl)cc4)nn13)CCS2 | 1.1 ± 0.09 | 0.945 ± 0.12 | 0.973 ± 0.031 | 0.976 ± 0.038 | 0.967 ± 0.047 | 1.11 ± 0.14 | 0.998 (active) |
| CN1CCN(CCCN2c3ccccc3Sc3ccc(Cl)cc32)CC1 [Prestw-399] | 0.442 ± 0.026 | 0.845 ± 0.073 | 1.73 ± 0.048 | 1.23 ± 0.051 | 1.1 ± 0.085 | 1.46 ± 0.15 | 0.114 (inactive) |
| Cc1ccc(C(CNC(=O)Cc2cccc3ccccc23)N(C)C)cc1 (centres undefined) | 0.647 ± 0.033 | 1.13 ± 0.094 | 1.06 ± 0.048 | 0.899 ± 0.045 | 1.03 ± 0.12 | 1.23 ± 0.27 | 0.738 (active) |
| Cc1cc(N2CCCCC2)nc2ccccc12 | 0.493 ± 0.041 | 0.701 ± 0.056 | 0.73 ± 0.093 | 0.982 ± 0.032 | 1.03 ± 0.098 | 1.21 ± 0.17 | 0.293 (inactive) |
| O=C(CCCC(=O)Nc1ccc(Cl)c(Cl)c1)Nc1ccc(Cl)c(Cl)c1 | 0.964 ± 0.076 | 1.02 ± 0.062 | 0.914 ± 0.068 | 0.963 ± 0.029 | 1.41 ± 0.13 | 1.13 ± 0.14 | 1.01 (active) |
| CCOC(=O)OC(C)OC1=C(C(=O)Nc2ccccn2)N(C)S(=O)(=O)c2ccccc21 (centres undefined) | 1.12 ± 0.15 | 1.28 ± 0.25 | 0.995 ± 0.056 | 0.948 ± 0.029 | 1.37 ± 0.34 | 1.32 ± 0.12 | 0.989 (active) |
| Cc1ccc(C(=O)NC(=Cc2cccc3ccccc23)C(=O)N2CCCC2)cc1 | 0.957 ± 0.075 | 1.03 ± 0.067 | 0.974 ± 0.086 | 0.966 ± 0.042 | 1.31 ± 0.23 | 1.15 ± 0.22 | 1.01 (active) |
| Cc1cc(C)nc(SCCCCSc2nc(C)cc(C)n2)n1 | 1.03 ± 0.062 | 0.975 ± 0.14 | 0.944 ± 0.025 | 1.13 ± 0.14 | 0.979 ± 0.11 | 0.909 ± 0.21 | 0.996 (active) |
| O=C(c1ccc(F)cc1)N(C1CCCCC1)C1CCCCC1 | 0.68 ± 0.053 | 0.921 ± 0.067 | 1.07 ± 0.1 | 0.959 ± 0.033 | 1.28 ± 0.14 | 1.4 ± 0.22 | 1.02 (active) |
| Cc1c(C)n2c3c(=O)n(CC=Cc4ccccc4)c(=O)n(C)c3nc2n1CCOCCO | 0.702 ± 0.046 | 1.16 ± 0.091 | 1.03 ± 0.17 | 0.98 ± 0.055 | 1.03 ± 0.063 | 1.09 ± 0.085 | 0.955 (active) |
| CCc1c(C)[nH]c2c1C(=O)C(CN1CCOCC1)CC2 (centres undefined) [Prestw-1035] | 1.2 ± 0.1 | 0.92 ± 0.07 | 0.934 ± 0.027 | 1.03 ± 0.04 | 0.925 ± 0.049 | 0.959 ± 0.11 | 1 (active) |
| CC(C)NC[C@H](O)COc1ccc(CCOCC2CC2)cc1.Cl | 1.15 ± 0.1 | 1.07 ± 0.16 | 1.11 ± 0.037 | 0.871 ± 0.11 | 0.987 ± 0.09 | 0.868 ± 0.12 | 1 (active) |
| O=C(c1ccco1)c1nc2c(n1O)CCCCC2 | 1.12 ± 0.073 | 0.995 ± 0.089 | 1.03 ± 0.028 | 0.998 ± 0.07 | 0.971 ± 0.078 | 1.03 ± 0.1 | 1 (active) |
| CN(C)c1ccc(C=C2C(=O)C(=O)c3ccccc32)cc1Br | 0.989 ± 0.098 | 0.947 ± 0.15 | 0.999 ± 0.036 | 1.02 ± 0.21 | 1 ± 0.043 | 1 ± 0.16 | 1 (active) |
| CCNc1nc(S)nc(NC(C)C)n1 | 1.13 ± 0.085 | 1.03 ± 0.051 | 1.02 ± 0.024 | 0.731 ± 0.041 | 0.98 ± 0.13 | 0.927 ± 0.11 | 0.991 (active) |
| O=C1CSC(=S)N1N=Cc1ccc(O)c([N+](=O)[O-])c1 | 0.956 ± 0.091 | 1.1 ± 0.11 | 0.97 ± 0.084 | 1.04 ± 0.027 | 1.75 ± 0.36 | 1.1 ± 0.17 | 0.994 (active) |
| CN1CCN(S(=O)(=O)c2ccc(-c3ccc(S(=O)(=O)N4CCN(C)CC4)cc3)cc2)CC1 | 0.865 ± 0.048 | 1.06 ± 0.074 | 0.955 ± 0.06 | 1.04 ± 0.043 | 1.45 ± 0.15 | 1.1 ± 0.098 | 0.999 (active) |
| COCC(=O)Nc1c(C(=O)Nc2ccc(OC(F)(F)F)cc2)oc2ccccc12 | 1.26 ± 0.1 | 1.24 ± 0.098 | 1.22 ± 0.11 | 1.58 ± 0.085 | 1.84 ± 0.17 | 1.85 ± 0.38 | 0.922 (active) |
| COCC(=O)N1CCC2(CC1)NC(=O)N(Cc1ccc(Cl)cc1)C2=O | 0.764 ± 0.18 | 1.05 ± 0.075 | 1.05 ± 0.091 | 0.995 ± 0.05 | 1.02 ± 0.12 | 1.15 ± 0.28 | 1 (active) |
| CC(C)=CCCC(C)=CC=NNC(=S)Nc1ccc(C)cc1 | 0.855 ± 0.049 | 1.12 ± 0.075 | 1.02 ± 0.065 | 0.256 ± 0.019 | 1.55 ± 0.19 | 1.5 ± 0.18 | 0.997 (active) |
| COC(=O)C1=C(C)NC(C)=C(C(=O)OC)C1c1c(F)cccc1Cl | 0.828 ± 0.067 | 1.27 ± 0.072 | 1.42 ± 0.092 | 1.1 ± 0.04 | 1.17 ± 0.11 | 1.2 ± 0.23 | 0.979 (active) |
| CC(CCc1ccccc1)NCC(O)c1ccc(O)c(C(N)=O)c1.Cl (centres undefined) | 1.04 ± 0.15 | 1.18 ± 0.088 | 1.1 ± 0.061 | 0.944 ± 0.033 | 1.11 ± 0.095 | 1.22 ± 0.23 | 0.984 (active) |
| NC(C(=O)O)c1ccccc1F (centres undefined) | 0.928 ± 0.11 | 0.966 ± 0.11 | 0.994 ± 0.039 | 0.939 ± 0.056 | 0.969 ± 0.053 | 0.81 ± 0.082 | 1 (active) |
| CCOC(=O)C1=C(C)NC2=C(C(=O)CC(C)(C)C2)C1c1ccccc1Br (centres undefined) | 0.993 ± 0.096 | 1.07 ± 0.059 | 0.934 ± 0.056 | 0.898 ± 0.022 | 1.32 ± 0.19 | 0.975 ± 0.2 | 1.02 (active) |
| CCN(CC)CCOC(=O)C(c1ccccc1)C1CCCCC1.Cl (centres undefined) | 1.04 ± 0.08 | 0.861 ± 0.076 | 0.878 ± 0.082 | 1.07 ± 0.033 | 1.31 ± 0.13 | 1.52 ± 0.18 | 0.948 (active) |
| Cl.N=C1CCCN1Cc1[nH]c(=O)[nH]c(=O)c1Cl | 1.46 ± 0.062 | 0.379 ± 0.037 | 0.688 ± 0.06 | 0.423 ± 0.028 | 0.796 ± 0.23 | 0.995 ± 0.31 | 0.961 (active) |
| OCCN1CCN(CCCN2c3ccccc3C=Cc3ccccc32)CC1 [Prestw-1456] | 0.862 ± 0.066 | 1 ± 0.082 | 1.37 ± 0.053 | 0.807 ± 0.029 | 1.06 ± 0.049 | 1.49 ± 0.18 | 0.904 (active) |
